The results in this text go back to PubChem BioAssay (Tox21).

A short description of experiment [1]: qHTS assay to identify small molecule agonists of the sonic hedgehog signaling (Shh) pathway (AID 1259368).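 Note: NIH/3T3-derived 3T3Gli1-Luc cells carrying a stable Gli1-driven firefly luciferase reporter; series mostly up to about 92 µM; nearly all actives have a fitted effect of over 15% in size.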 The procedure, abridged:
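Steps: seed 3T3 Gli1-Luc cells, incubate 4 hr at 37 C, pin-transfer compounds in DMSO alongside a positive control, incubate 24 hr, add luciferase detection reagent, wait 30 min at room temperature, read luminescence.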
Background: qHTS replaces the single test concentration by a dilution series.

Experiment [2] in a line: qHTS assay to identify small molecule antagonists of the sonic hedgehog signaling (Shh) pathway (AID 1259369). Note: nearly all actives have a fitted effect of over 45% in size. The procedure, abridged: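 Inhibition of Shh signalling is measured as reduced Gli1-response-element firefly luciferase output in an NIH/3T3-derived stable reporter clone stimulated with conditioned medium for 24hr.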
The target of experiment [3] is Estrogen receptor beta (Homo sapiens) (UniProt Q92731). As to the kind of experiment: qHTS assay to identify small molecule agonists of the estrogen receptor beta (ER-beta) signaling pathway (AID 1259377; active = well fitted activation curve with a large enough effect in the signal ratio in the repeat runs, not every such curve was filed as active; the % refers to the signal ratio). The procedure, abridged:
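ER-beta-UAS-bla HEK293T cells in medium with 2% charcoal-stripped FBS were exposed to compounds for 16 h at 37C. Beta-lactamase reporter activity was read as fluorescence after 2 h with LiveBLAzer B/G FRET substrate at room temperature.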

Experiment [4] has the same target. As to the kind of experiment: qHTS assay to identify small molecule antagonists of the estrogen receptor beta (ER-beta) signaling pathway (AID 1259378; active = well fitted inhibition curve with a large enough effect in the signal ratio in the repeat runs, not every such curve was filed as active; the % refers to the signal ratio). A digest of the protocol:
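ER-beta-UAS-bla HEK293T cells in 2% charcoal-stripped FBS medium treated with compound plus 1nM final 17-beta-estradiol for 16 hr at 37C. Beta-lactamase reporter read by FRET substrate fluorescence after 2 hours at room temperature.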

Experiment [5] is described as follows: qHTS assay to identify small molecule agonists of the androgen receptor (AR) signaling pathway in the presence of an antagonist - cell viability counter screen (AID 1259379; active = well fitted curve in the direction sought with a large enough effect in the repeat runs; an effect the other way counts as inactive or inconclusive;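 note: MDA-kb2 human breast cancer cells carrying an MMTV luciferase reporter; series mostly up to about 92 µM; nearly all actives have a fitted effect of over 25% in size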). The procedure, abridged: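 Fluorescence from CellTiter-Fluor, added after 15 hr and read 1 hr later, gave cell viability. Cells were MDA-kb2 exposed to compounds (15 concentrations) in the presence of 3.0uM nilutamide at 37C, 0% CO2.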

A short description of experiment [6]: qHTS assay to identify small molecule antagonists of the estrogen receptor beta (ER-beta) signaling pathway - cell viability counter screen (AID 1259382; active = well fitted curve in the direction sought with a large enough effect in the repeat runs; an effect the other way counts as inactive or inconclusive; note: series mostly up to about 92 µM; nearly all actives have a fitted effect of over 55% in size). A digest of the protocol: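 Following a 6 hr plating period, HEK293T cells carrying a UAS-driven beta-lactamase reporter under ER-beta control received compounds and 1nM E2 (final). After 16 hr at 37C and 2 hr substrate loading, CellTiter-Glo luminescence indicated viability.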

A short description of experiment [7]: qHTS assay to identify small molecule agonists or antagonists of the thyroid stimulating hormone receptor (TSHR) signaling pathway - wild type cell line counter screen (AID 1259384). A digest of the protocol: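 Wild-type Hek293 cells, 800/well, 18 h at 37C, then compound with Ro20-1724 for 30 min RT. cAMP by HTRF (cAMP-d2/anti-cAMP cryptate), 1 h RT, fluorescence read. 15 concentrations, triplicates.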

Experiment [8] concerns the target Thyrotropin receptor (Homo sapiens) (UniProt P16473). As to the kind of experiment: qHTS assay to identify small molecule antagonists of the thyroid stimulating hormone receptor (TSHR) signaling pathway (AID 1259385). Note: nearly all actives have a fitted effect of over 20% in size. The procedure, abridged: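 TSHR-HEK293 cells (800/well) plated 18 h, then compounds with Ro20-1724 and TSH at 1.5 ng/mL final, 30 min at room temperature. cAMP quantified by HTRF (cAMP-d2/anti-cAMP-cryptate, 1 h); 15 concentrations in triplicate.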

Experiment [9] can be described thus: qHTS assay to identify small molecule agonists of the estrogen receptor alpha (ER-alpha) signaling pathway in the presence of an antagonist - cell viability counter screen (AID 1259386; active = well fitted curve in the direction sought with a large enough effect in the repeat runs; an effect the other way counts as inactive or inconclusive;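 note: series mostly up to about 92 µM; cells exposed to compounds for 22 h at 37 °C before the viability read; nearly all actives have a fitted effect of over 30% in size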). A digest of the protocol: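 Cells are starved of estrogens for 5 days in charcoal-stripped serum, seeded for 24hr and co-treated with ICI-182,780 (10.0nM final) and test compounds. After 22hr at 37C, viability is read as CellTiter-Fluor fluorescence.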

Experiment [10] addresses Progesterone receptor (Homo sapiens) (UniProt P06401). The experiment can be described thus: qHTS assay to identify small molecule agonists of the progesterone receptor (PR) signaling pathway (AID 1346784). Note: nearly all actives have a fitted effect of over 30% in size. The procedure, abridged: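 PR-UAS-bla HEK 293T cells (beta-lactamase reporter under UAS) in 2% charcoal-stripped FBS, dosed with 23 nL compound after 6 hr, incubated 16hr at 37C. LiveBLAzer B/G FRET substrate added, fluorescence read after 2 hours.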

The target is the same in experiment [11]. As to the kind of experiment: qHTS assay to identify small molecule antagonists of the progesterone receptor (PR) signaling pathway (AID 1346795; active = well fitted inhibition curve with a large enough effect in the signal ratio in the repeat runs, not every such curve was filed as active; the % refers to the signal ratio). A digest of the protocol:
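PR-UAS-bla HEK293T cells with beta-lactamase reporter under UAS control, in 2% charcoal-stripped FBS, treated with compounds plus 1 nM promegestone (R5020, final) for 16 hr at 37C. Read-out: FRET beta-lactamase substrate fluorescence after 2 hr at room temperature.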

Experiment [12] in a line: qHTS assay to identify small molecule antagonists of the progesterone receptor (PR) signaling pathway - cell viability counter screen (AID 1346798; active = well fitted curve in the direction sought with a large enough effect in the repeat runs; an effect the other way counts as inactive or inconclusive; note: series mostly up to about 92 µM; nearly all actives have a fitted effect of over 50% in size). A digest of the protocol:
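PR-UAS-bla HEK293T cells, 3,000/well in 2% charcoal-stripped FBS medium, dosed with compounds plus R5020 agonist and incubated 16 h at 37C. Viability then measured in the same wells by CellTiter-Glo luminescence after 30 min at RT.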

The nature of experiment [13]: qHTS assay to identify small molecule agonists of the progesterone receptor (PR) signaling pathway - cell viability counter screen (AID 1346799). Note: nearly all actives have a fitted effect of over 45% in size. Note: potency is the fitted concentration of half-maximal effect. The procedure, abridged: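 Counter screen in the PR-UAS-bla HEK293T wells (2% charcoal-stripped FBS, 16 h compound exposure at 37 C) after the bla read. CellTiter-Glo added, 30 min at room temperature, luminescence read as cell viability.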

Experiment [14] in a line: qHTS assay to identify small molecule antagonists of the TGF-beta/Smad signaling pathway - cell viability counter screen (AID 1346824; active = well fitted curve in the direction sought with a large enough effect in the repeat runs; an effect the other way counts as inactive or inconclusive; note: nearly all actives have a fitted effect of over 50% in size). A digest of the protocol:
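SBE-bla HEK 293T cells, incubated overnight, then compound plus 0.25 ng/mL TGF-beta1 (stock added) for 5 hr at 37 C. Viability was read in the same wells by CellTiter-Glo luminescence after 30 min at room temperature.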

Experiment [15] is described as follows: qHTS assay to identify small molecule agonists of the TGF-beta/Smad signaling pathway - cell viability counter screen (AID 1346829; active = well fitted curve in the direction sought with a large enough effect in the repeat runs; an effect the other way counts as inactive or inconclusive; note: top concentration of the series differs between compounds; nearly all actives have a fitted effect of over 45% in size). A digest of the protocol:
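HEK 293T SBE-bla line, 5 hr compound exposure at 37 C, multiplexed CellTiter-Glo viability read by luminescence.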

Experiment [16] in a line: qHTS assay to identify small molecule agonists of the TGF-beta/Smad signaling pathway (AID 1346859; active = well fitted activation curve with a large enough effect in the signal ratio in the repeat runs, not every such curve was filed as active; the % refers to the signal ratio; note: series mostly up to about 77 µM). A digest of the protocol:
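SBE-bla HEK293T cells plated overnight, then compound exposure for 5 h at 37 C. Beta-lactamase reporter read with LiveBLAzer B/G FRET substrate after 2 h at room temperature, fluorescence at 405 nm excitation, 460/530 nm emission.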

Experiment [17] has as its target Thyrotropin-releasing hormone receptor (Homo sapiens) (UniProt P34981). As to the kind of experiment: qHTS assay to identify small molecule antagonists of the thyrotropin-releasing hormone receptor (TRHR) signaling pathway (AID 1346877; active = well fitted inhibition curve with a large enough effect in the repeat runs, not every such curve was filed as active; note: series mostly up to about 51 µM). The procedure, abridged:
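Cells (TRHR-HEK293) are plated and kept 18 h at 37 °C/5% CO2. A calcium-sensitive dye is added for 2 h, compound follows for 5 min at room temperature, and TRH is then given at 1 nM final.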

The target in experiment [18] is Estrogen receptor (Homo sapiens) (UniProt P03372). The experiment can be described thus: qHTS assay to identify small molecule agonists of the estrogen receptor alpha (ER-alpha) signaling pathway in the presence of an antagonist (AID 1259383). Note: top concentration of the series differs between compounds; nearly all actives have a fitted effect of over 15% in size. A digest of the protocol: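 Cells are hormone-deprived for 5 days (charcoal-stripped FBS, no phenol red), plated for 24hr, spiked with 10.0nM ICI-182,780, then dosed at 15 concentrations. After 22hr at 37C, ONE-Glo luminescence reports ERE-luciferase activity.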

Experiment [19] concerns the target Androgen receptor (Homo sapiens) (UniProt P10275). As to the kind of experiment: qHTS assay to identify small molecule agonists of the androgen receptor (AR) signaling pathway in the presence of an antagonist (AID 1259381). Note: nearly all actives have a fitted effect of over 15% in size. The procedure, abridged: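 Cells are MDA-kb2 (human breast carcinoma, MMTV-luc, AR/GR responsive). Nilutamide is present at 3.0uM final throughout; compounds are added at 15 concentrations and incubated 16hr at 37C before ONE-Glo luminescence detection.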

Experiment [20] can be described thus: qHTS assay to identify small molecule agonists of the estrogen receptor beta (ER-beta) signaling pathway - cell viability counter screen (AID 1259380; active = well fitted curve in the direction sought with a large enough effect in the repeat runs; an effect the other way counts as inactive or inconclusive; note: nearly all actives have a fitted effect of over 30% in size). A digest of the protocol: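 Same-well viability counter screen. Cells: ER-beta-UAS-bla HEK293T, plated 6 hr before compound, in 2% charcoal-stripped FBS. Compound exposure 16 hr, 37C; viability by CellTiter-Glo luminescence after 30 min at room temperature.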

Molecules are shown by their SMILES. A number with no mark means an inactive call. Records with an inconclusive call do not appear. Activity calls are given as the source filed them. Unless noted, calls come from the whole dose curve.
% is set by controls: 0 for no effect and ±100 for the full control effect.

Chain of Estrogen receptor beta (Homo sapiens) (Q92731 whole entry, looked up): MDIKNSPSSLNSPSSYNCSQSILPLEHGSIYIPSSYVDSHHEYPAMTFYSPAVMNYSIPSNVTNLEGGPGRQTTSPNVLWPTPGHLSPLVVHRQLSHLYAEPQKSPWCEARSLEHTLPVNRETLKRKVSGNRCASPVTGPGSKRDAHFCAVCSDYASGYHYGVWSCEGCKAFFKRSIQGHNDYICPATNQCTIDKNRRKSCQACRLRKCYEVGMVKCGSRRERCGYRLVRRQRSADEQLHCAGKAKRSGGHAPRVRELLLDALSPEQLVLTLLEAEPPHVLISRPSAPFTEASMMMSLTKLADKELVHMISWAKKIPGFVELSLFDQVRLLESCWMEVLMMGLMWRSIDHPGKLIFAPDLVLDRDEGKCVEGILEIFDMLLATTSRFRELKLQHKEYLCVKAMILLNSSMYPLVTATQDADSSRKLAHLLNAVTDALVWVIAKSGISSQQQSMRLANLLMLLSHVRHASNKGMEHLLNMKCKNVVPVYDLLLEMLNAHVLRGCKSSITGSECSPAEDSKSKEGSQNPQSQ
Chain of Thyrotropin-releasing hormone receptor (Homo sapiens) (P34981 whole entry, looked up): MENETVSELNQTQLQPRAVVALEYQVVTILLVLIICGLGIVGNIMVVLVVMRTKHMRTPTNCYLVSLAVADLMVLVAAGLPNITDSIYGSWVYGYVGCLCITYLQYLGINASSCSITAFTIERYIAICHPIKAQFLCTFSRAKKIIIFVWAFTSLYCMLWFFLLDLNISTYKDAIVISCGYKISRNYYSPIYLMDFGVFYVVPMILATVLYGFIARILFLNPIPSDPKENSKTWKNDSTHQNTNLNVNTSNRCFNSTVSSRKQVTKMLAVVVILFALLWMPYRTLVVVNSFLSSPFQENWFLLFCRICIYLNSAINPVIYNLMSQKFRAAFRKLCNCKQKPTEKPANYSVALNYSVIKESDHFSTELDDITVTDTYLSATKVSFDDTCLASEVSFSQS
Chain of Progesterone receptor (Homo sapiens) (P06401 whole entry, looked up): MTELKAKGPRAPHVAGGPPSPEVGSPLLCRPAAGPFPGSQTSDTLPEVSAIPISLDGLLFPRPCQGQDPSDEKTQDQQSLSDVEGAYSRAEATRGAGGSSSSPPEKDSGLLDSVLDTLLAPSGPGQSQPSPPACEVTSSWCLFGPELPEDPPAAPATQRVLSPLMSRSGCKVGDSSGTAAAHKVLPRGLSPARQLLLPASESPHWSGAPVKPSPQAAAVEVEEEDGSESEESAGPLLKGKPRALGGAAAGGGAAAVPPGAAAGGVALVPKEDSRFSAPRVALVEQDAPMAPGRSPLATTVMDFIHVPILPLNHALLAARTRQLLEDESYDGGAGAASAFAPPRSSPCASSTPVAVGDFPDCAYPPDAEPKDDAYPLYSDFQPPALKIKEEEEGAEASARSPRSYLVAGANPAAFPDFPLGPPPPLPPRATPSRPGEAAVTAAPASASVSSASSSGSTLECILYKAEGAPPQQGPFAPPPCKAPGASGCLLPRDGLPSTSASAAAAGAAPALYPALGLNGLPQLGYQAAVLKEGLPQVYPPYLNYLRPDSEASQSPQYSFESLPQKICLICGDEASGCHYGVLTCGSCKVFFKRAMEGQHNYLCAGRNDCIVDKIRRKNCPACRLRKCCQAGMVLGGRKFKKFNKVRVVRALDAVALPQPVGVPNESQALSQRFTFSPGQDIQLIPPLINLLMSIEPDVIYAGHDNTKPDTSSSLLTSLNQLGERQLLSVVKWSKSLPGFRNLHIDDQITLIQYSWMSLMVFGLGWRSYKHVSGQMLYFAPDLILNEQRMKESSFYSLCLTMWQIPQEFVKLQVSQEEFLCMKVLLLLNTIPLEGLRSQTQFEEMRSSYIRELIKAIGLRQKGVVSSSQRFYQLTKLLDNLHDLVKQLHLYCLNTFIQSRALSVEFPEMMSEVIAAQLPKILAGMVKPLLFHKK
Chain of Thyrotropin receptor (Homo sapiens) (P16473 whole entry, looked up): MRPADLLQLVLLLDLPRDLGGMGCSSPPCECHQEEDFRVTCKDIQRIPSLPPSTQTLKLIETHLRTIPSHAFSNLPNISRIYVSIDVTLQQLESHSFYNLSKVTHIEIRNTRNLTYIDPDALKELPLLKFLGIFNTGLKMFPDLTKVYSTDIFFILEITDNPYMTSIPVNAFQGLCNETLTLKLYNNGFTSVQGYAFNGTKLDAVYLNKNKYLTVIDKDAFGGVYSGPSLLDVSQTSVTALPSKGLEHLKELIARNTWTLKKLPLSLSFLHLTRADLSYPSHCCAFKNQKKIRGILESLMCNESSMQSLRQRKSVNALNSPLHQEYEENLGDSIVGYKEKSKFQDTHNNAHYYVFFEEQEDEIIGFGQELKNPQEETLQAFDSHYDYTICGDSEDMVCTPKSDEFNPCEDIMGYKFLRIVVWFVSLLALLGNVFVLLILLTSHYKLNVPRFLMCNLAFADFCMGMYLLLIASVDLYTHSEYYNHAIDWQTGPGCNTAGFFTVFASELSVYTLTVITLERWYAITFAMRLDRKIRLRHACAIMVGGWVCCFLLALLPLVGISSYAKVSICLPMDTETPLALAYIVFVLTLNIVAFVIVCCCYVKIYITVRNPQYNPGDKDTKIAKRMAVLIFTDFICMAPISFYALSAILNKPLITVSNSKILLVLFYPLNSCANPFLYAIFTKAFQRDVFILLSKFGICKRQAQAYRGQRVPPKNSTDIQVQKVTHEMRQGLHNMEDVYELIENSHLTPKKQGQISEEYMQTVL
Chain of Estrogen receptor (Homo sapiens) (P03372 whole entry, looked up): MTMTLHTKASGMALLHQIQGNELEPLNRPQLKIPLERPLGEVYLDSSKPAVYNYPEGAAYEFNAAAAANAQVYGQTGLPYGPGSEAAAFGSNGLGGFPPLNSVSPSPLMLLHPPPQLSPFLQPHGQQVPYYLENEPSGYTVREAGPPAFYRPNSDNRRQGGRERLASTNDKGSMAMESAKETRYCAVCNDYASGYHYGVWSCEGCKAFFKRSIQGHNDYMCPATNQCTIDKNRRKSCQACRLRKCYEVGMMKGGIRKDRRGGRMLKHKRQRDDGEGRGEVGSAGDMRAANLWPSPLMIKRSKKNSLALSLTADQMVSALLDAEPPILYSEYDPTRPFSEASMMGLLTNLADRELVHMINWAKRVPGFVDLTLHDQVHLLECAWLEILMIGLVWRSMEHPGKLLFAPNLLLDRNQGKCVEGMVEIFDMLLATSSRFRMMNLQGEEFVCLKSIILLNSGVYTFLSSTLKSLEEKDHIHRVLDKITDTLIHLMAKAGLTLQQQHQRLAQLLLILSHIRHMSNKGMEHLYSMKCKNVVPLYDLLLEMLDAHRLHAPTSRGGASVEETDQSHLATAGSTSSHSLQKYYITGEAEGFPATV
Chain of Androgen receptor (Homo sapiens) (P10275 whole entry, looked up): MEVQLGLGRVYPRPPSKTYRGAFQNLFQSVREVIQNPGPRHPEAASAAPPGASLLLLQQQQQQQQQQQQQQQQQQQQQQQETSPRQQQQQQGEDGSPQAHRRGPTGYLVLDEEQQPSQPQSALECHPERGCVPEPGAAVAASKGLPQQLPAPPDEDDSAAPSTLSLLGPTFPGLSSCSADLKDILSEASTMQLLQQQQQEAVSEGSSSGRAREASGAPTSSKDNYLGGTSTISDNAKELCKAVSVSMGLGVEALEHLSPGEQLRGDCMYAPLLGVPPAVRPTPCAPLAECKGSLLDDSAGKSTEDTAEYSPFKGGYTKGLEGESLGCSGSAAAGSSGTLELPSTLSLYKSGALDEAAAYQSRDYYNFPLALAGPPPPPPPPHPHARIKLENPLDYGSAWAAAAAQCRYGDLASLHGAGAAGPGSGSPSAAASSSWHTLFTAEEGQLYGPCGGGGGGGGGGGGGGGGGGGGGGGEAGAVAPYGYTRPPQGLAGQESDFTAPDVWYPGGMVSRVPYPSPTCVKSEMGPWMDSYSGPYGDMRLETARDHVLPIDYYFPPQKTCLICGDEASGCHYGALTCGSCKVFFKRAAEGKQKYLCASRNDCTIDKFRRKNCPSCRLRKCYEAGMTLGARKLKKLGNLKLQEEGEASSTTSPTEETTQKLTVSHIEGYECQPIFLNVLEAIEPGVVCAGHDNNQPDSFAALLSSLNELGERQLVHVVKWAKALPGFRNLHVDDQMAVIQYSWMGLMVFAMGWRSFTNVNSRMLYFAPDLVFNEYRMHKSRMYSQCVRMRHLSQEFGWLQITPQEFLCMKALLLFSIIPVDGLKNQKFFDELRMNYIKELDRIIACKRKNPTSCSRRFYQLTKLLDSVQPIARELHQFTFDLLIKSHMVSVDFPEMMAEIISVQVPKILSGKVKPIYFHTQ

Regarding `CCCCCCCCCCCCCCC`, the Potency result in [1], in experiment [2], in [4], in experiment [5], in [6] and in [8] was “inactive” throughout. The Potency entry in experiment [10], in experiment [11], in experiment [12] and in experiment [13] was “inactive” throughout. For the same compound, the compound was classed as inactive in [3], in experiment [7], in experiment [9], in experiment [14], in experiment [15] and in experiment [16]. Besides, the result in experiment [17] was inactive.

As for `CC12CCC(CC1=O)C2(C)C` (centres undefined), the Potency entry in experiment [1], in [2], in [4], in [5], in experiment [6] and in experiment [18] was “inactive” each time. The Potency entry in experiment [8], in experiment [11], in experiment [12] and in experiment [13] was “inactive” in each case. The compound was called inactive in [3], in experiment [7], in experiment [14], in experiment [15], in [16] and in experiment [17].

With `O=C1CC2(CCCC2)CC(=O)N1`, the Potency entry in [1], in experiment [2], in experiment [4], in [5], in experiment [19] and in [6] was “inactive” each time. For the same compound, the Potency result in experiment [18], in experiment [8], in [10], in experiment [11], in [12] and in [13] was “inactive” throughout. For the same compound, the outcome in experiment [3], in experiment [7], in experiment [9], in experiment [14], in [16] and in experiment [17] was inactive.

With `FC(F)(F)C(F)(F)C(F)(F)C(F)(F)C(F)(F)C(F)(F)C(F)(F)C(F)(F)C(F)(F)C(F)(F)F`, the activity change in experiment [1] is -0.701% [at 8.39 µM, hits give high values]. For the same compound, the activity change, negative = inhibition in experiment [2] was -15.5% [at 8.39 µM]; in [8] it was -3.91% [at 8.39 µM]; in experiment [11] it was 0.137% [at 8.39 µM]. Moreover, the activation in experiment [3] was -4.79% [at 8.39 µM]; in experiment [10], 2.84% [at 8.39 µM]; in experiment [16], 2.81% [at 6.97 µM]. In addition, the figures for the activity, negative = inhibition in experiment [4] and in experiment [17] were 3.92% [at 8.39 µM] and 0.552% [at 4.65 µM], respectively. Besides, the activity change, negative = cytotoxicity in experiment [5] is 1.46% [at 8.39 µM]; in experiment [20], -0.929% [at 8.39 µM]; in experiment [9], 4.74% [at 8.39 µM]; in [13], 0% [at 8.39 µM]; in experiment [15], 13.6% [at 6.97 µM]. Moreover, the cAMP activity change in experiment [7] is 1.74% [at 8.39 µM]. Besides, in experiment [14], the viability change, negative = cytotoxic was -11.6% [at 6.97 µM].

As to `Cc1nccn1CC1CCc2c(c3ccccc3n2C)C1=O` (centres undefined), the Potency entry in [1], in experiment [2], in experiment [4], in experiment [5], in [6] and in experiment [18] was “inactive” each time. The Potency entry in [10], in [11], in experiment [12] and in experiment [13] was “inactive” in each case. The outcome in experiment [3], in experiment [7], in experiment [9], in experiment [14], in experiment [15] and in experiment [16] was inactive. Moreover, in experiment [17], the outcome was inactive.

For `CCC(C(=O)NC(N)=O)c1ccccc1` (centres undefined), the Potency result in [1], in [2], in experiment [4], in experiment [5], in [6] and in experiment [18] was “inactive” each time. In addition, the Potency result in experiment [8], in [10], in experiment [11], in experiment [12] and in [13] was “inactive” in each case. For the same compound, the call in experiment [3], in experiment [7], in experiment [14], in experiment [15], in experiment [16] and in [17] was inactive.

Consider `CCCc1ccccc1O`, for which the Potency result in [1], in experiment [2], in experiment [4], in experiment [5], in [20] and in experiment [8] was “inactive” in each case. Also, the Potency entry in experiment [10], in experiment [11], in experiment [12] and in experiment [13] was “inactive” throughout. The result in experiment [3], in [7], in [9], in [14], in [16] and in experiment [17] was inactive.

As to `O=C(O)C(O)[C@H](O)[C@@H](O)[C@H](O)[C@H](O)CO` (some centres undefined), the Potency entry in experiment [1], in [2], in experiment [4], in experiment [5], in [18] and in experiment [8] was “inactive” throughout. For the same compound, the Potency result in experiment [11] was “inactive”. Besides, the result in experiment [3], in experiment [7], in [14] and in [16] was inactive. In addition, the Potency in [13] was 49.1 µM (active).
